# Experimental data published in PubChem BioAssay (NCI).
# Where “and” joins values, the source holds several entries; their conditions need not be identical. Equal values may be shown once. About 83,000 compounds went through this panel and 20% of them were active in at least one assay; those are over-represented in the sample as a whole.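 Single-dose data. Exposure time 48 hours. Values below 10 considered active.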 A number with no mark means an inactive call. Calls of active or inactive are those of the source.
# System: SK-MEL-28 melanoma
# Assay: NCI-60 one-dose screen, 48 h (100 = growth as untreated, 0 = no growth, -100 = all killed)
# Conditions: 10 µM
# Protocol: Growth inhibition of the SK-MEL-28 human tumor cell line is measured as a screen for anti-cancer activity. Cells are grown in 96 well plates and exposed to the test compound for 48 hours. Compounds are tested at a single concentration, which is 10^-5 M for most compounds. The reported endpoint is percent growth (GI% or GIPRCNT), where numbers from 0 - 100% represent growth inhibition, and numbers from -100% - 0 represent cell death. For example, a value of 40 represents 60% growth inhibition. A value of 0 means no net growth occurred over the course of the experiment. A value of -40 indicates 40% of cells at the beginning of the experiment died by the end of the experiment. A value of -100 means all cells are dead at the end of the experiment.
# NCI-60 Human Tumor Cell Lines Screen was performed using the standard one-dose NCI protocol, which is described in more detail at https://dtp.cancer.gov/discovery_development/nci-60/default.htm.
# Compounds with GIPRCNT values below 10 were considered active. Activity score was based on GIPRCNT using the following formula: […]
# Score is 0 for GIPRCNT values of 100 or above, 50 for GIPRCNT values of 0, and 100 for GIPRCNT values of -100.
row,SMILES,growth
1,S=C(SSC(=S)N1CCCCC1)N1CCCCC1,105%
2,CCOC(=O)C(NC(=O)C(Cc1ccc(N(CCCl)CCCl)cc1)NC(C)=O)C(C)C (stereo not drawn),101%
3,CCCCCCCCCCCC1CCCC(C)N1 (stereo not drawn),96.7%
4,COc1ccc(OC)c(/C=C/[N+](=O)[O-])c1,-20% (active)
5,O=C1c2ccccc2C(=O)C(Cl)C1Cl (stereo not drawn),87.9%
6,CC1=C2C(=O)[C@H]3[C@@H](CC=C4C[C@@H](O)CC[C@@]43C)[C@@H]2CC[C@]12O[C@@H]1C[C@H](C)CN[C@H]1[C@H]2C,118%
7,CCC(=O)OC1CCn2c1nc1c2C(=O)C(C)=C(N2CC2)C1=O (stereo not drawn),-42.1% (active)
8,CC(=O)O[C@H]1C[C@@H]2OC3C=C(C)CCC3(C)[C@@]1(C)[C@@]21CO1 (stereo partly drawn),-24.3% (active) and -29.8% (active)
9,Cc1ccc(C(=O)OC(C(=O)O)C(OC(=O)c2ccc(C)cc2)C(=O)O)cc1 (stereo not drawn) (tested in a mixture with another compound),57.7%
10,NCCc1ccc(OCc2ccccc2)c(OCc2ccccc2)c1,97.3%
11,Cc1cc(N=Nc2ccccc2C)ccc1N,99.4%
12,CC[n+]1c(-c2ccccc2)c2cc(N)ccc2c2ccc(N)cc21,-42.9% (active)
13,COc1ccccc1/C=C(/C)[N+](=O)[O-],83.3% and 116%
14,CN1CCN(c2ccc([N+](=O)[O-])c3no[n+]([O-])c23)CC1,17.3%
15,Oc1cc[c]([Hg][Cl])cc1,74.5%
16,COc1cccc2c1cc([N+](=O)[O-])c1c(C(=O)O)cc3c(c12)OCO3,99.8%
17,Oc1cccc2cccnc12,97.2% and 107% and 106%

# Same assay, conditions: 100 µM
row,SMILES,growth
1,S=C(SSC(=S)N1CCCCC1)N1CCCCC1,-41.6% (active)
